Experimental data from PubChem BioAssay (Tox21).
Results filed as inconclusive are left out. Entries that show only a call come without a potency. Active and inactive are the calls of the source. Calls follow the shape of the dose curve; as a rule, active = well fitted cell-killing curve with a large enough effect in the repeat runs; inconclusive = weak or mixed curves, or effect the other way; inactive = no such curve, though single readings can be large or run the other way.

Test: qHTS assay for identifying genotoxic compounds that show differential cytotoxicity against isogenic chicken DT40 cell lines with known DNA damage response pathways - wild type cell line (AID 743012); also: nearly all actives have a fitted effect of over 60% in size
Details: DT40 wild type chicken cells viability, CellTiter-Glo, 40 h; series mostly up to 68.4 µM
From the text: U.S. Tox21 Program National Center for Advancing Translational Sciences [NCATS] NIH Chemical Genomics Center [NCGC] U.S. Environmental Protection Agency [EPA] National Institutes of Environmental Health Sciences [NIEHS] National Toxicology Program [NTP] U.S. Food and Drug Administration [FDA] Tox21 Assay Overview: DNA repair pathways play a critical role in cellular homeostasis by repairing DNA damage induced by endogenous processes and xenobiotics. Isogenic chicken DT40 cell lines deficient in different DNA repair pathways can be used to identify genotoxic compounds and aid in characterizing the nature of the DNA damage induced. Two DNA repair-deficient cell lines with disrupted genes, Rad54/Ku70 or Rev3, were used to screen the Tox21 10K compound library. Possible genotoxicity was based on the presence of a significant increase in cytotoxicity in one or more of the DNA repair-deficient cell lines compared to that observed in the parental DNA repair-proficient cell line. CellTiter Glo viability assay (Promega, Madison, WI) was used to measure cell viability in these cells after compound treatment. This assay includes the data from the wild type cell line.
Tox21 Assay Protocol Summary: 300 DT40 wild type cells in 5 uL/well were dispensed into white, solid-bottom 1536-well plates using a Multidrop Combi (ThermoFisher Scientific, Waltham, MA) dispenser. After the assay plates were incubated at 37 C/5% CO2 for approximately 0.5 hour, 23 nL of compounds dissolved in DMSO, positive controls or DMSO only was transferred into the assay plate by a pintool work station (Kalypsys, San Diego, CA). The assay plates were incubated at 37 C/5% CO2 for 40 hours. After 5 uL per well of CellTiter-Glo reagent was added into each well of the assay plates, the plates were incubated for 30 min at room temperature and the luminescence intensity of the plates was measured using a ViewLux (PerkinElmer, Shelton, CT) plate reader.
Potency is read from the fitted curve at half-maximal effect.

Compound | Potency
O=C(O)CCNC(=O)c1ccccc1 | inactive
Cc1cc(O)c2c(c1)C(=O)c1cccc(O)c1C2=O | inactive
CCCCCCCCCCC | inactive
CCN(CCC#N)c1ccccc1 | inactive
CC(=O)OCCCc1ccccc1 | inactive
COC(=O)CCC(=O)O | inactive
C[C@H](CCC(=O)O)[C@H]1CC[C@H]2[C@@H]3[C@H](O)C[C@@H]4C[C@H](O)CC[C@]4(C)[C@H]3C[C@H](O)[C@]12C | inactive
NS(=O)(=O)c1ccc(Cl)c(S(N)(=O)=O)c1 | inactive
COc1ccc(/C=N/NC(=O)c2ccncc2)cc1OC | inactive
CCCCCCCCCOCC1CO1 (stereo not given) | inactive
O=c1cc(O)c(Cl)c[nH]1 | inactive
CC(=O)OC(C(=O)c1ccccc1)c1ccccc1 (stereo not given) | inactive
NS(=O)(=O)c1cc2c(cc1Cl)NC(C(Cl)Cl)NS2(=O)=O (stereo not given) | inactive
O=C(O)Cc1cccc(-c2cc(CCCCCCc3ccc(O[C@H]4O[C@H](CO)[C@@H](O)[C@H](O)[C@@H]4O)c(-c4cccc(CC(=O)O)c4)c3)ccc2O[C@H]2O[C@H](CO)[C@@H](O)[C@H](O)[C@@H]2O)c1 | inactive
CCC(C)(C)C1CCC(=O)CC1 | inactive
CN[C@@H]1[C@H](O)[C@H](NC)[C@H]2O[C@@]3(O)C(=O)C[C@@H](C)O[C@H]3O[C@@H]2[C@H]1O | inactive
O=C1NC2NC(=O)NC2N1 (stereo not given) | inactive
Cc1c(C(C)C)c(=O)n(-c2ccccc2)n1C | inactive
NS(=O)(=O)c1cc2c(cc1Cl)NC(CC1CCCC1)NS2(=O)=O (stereo not given) | inactive
COc1cc2c3cc1Oc1cc(ccc1O)C[C@@H]1c4c(cc(OC)c(O)c4Oc4ccc(cc4)C[C@@H]3N(C)CC2)CC[N+]1(C)C | inactive

Compound | Potency
FC(F)(F)c1ccc(Cl)cc1Cl | inactive
CCC(=O)OCCC(C)CCC=C(C)C (stereo not given) | inactive
NC(=O)NC(=O)Cc1ccccc1 | inactive
CN(C1CCCCC1)S(=O)(=O)c1ccccc1N | 30.6 µM (active)
CC(C)(C)NCCO | inactive
Oc1ccccc1Cc1ccccc1O | inactive
C=CCOc1c(Br)cc(Br)cc1Br | inactive
Nc1cc(S(=O)(=O)O)ccc1S(=O)(=O)O | inactive
CCCCCCCCC(=O)OCC | inactive
C[Si]1(C)N[Si](C)(C)N[Si](C)(C)N1 | inactive
CCCCC/C=C/CC(=O)OC | inactive
COc1ccc(OC)c(NC(=O)CC(C)=O)c1 | inactive
Cc1nc(C)nc(N2C[C@@H](C)N(c3ccnc([C@@H](C)O)n3)[C@@H](C)C2)n1 | inactive
CC1(N)CCC(C(C)(C)N)CC1 (stereo not given) | inactive
C=CCOc1cc(Cl)ccc1C(=O)NCCN(CC)CC | 15 µM (active)
CCOC(=O)C(C)(C)C | inactive
CC(C)SCc1ccco1 | inactive
CCCCC(CC)C(=O)OC(C)C (stereo not given) | inactive
CCCCCC(=O)OCC | inactive
COCC(=O)Nc1c(I)c(C(=O)NCC(O)CO)c(I)c(C(=O)N(C)CC(O)CO)c1I (stereo not given) | inactive
